# Assay results taken from article PMC7862700, “An all-to-all approach to the identification of sequence-specific readers for epigenetic DNA modifications on cytosine”.
# Assays:
# Assay in all cases: DAPPL (digital affinity profiling via proximity ligation, sequencing); 10 mM Tris-HCl pH 7.5, 50 mM NaCl, 1 mM DTT, 4% glycerol, room temperature, 30 min; GST-TFs on glutathione beads, 16-mer random dsDNA library, 0.1% formaldehyde crosslink after washing; high values mean tight binding
# FEV = biological target: T1, FEV (Homo sapiens, UniProt Q99581 1-238); conditions: protein: recombinant; tags: N-terminal GST; dsDNA, one strand shown
# T1 sequence: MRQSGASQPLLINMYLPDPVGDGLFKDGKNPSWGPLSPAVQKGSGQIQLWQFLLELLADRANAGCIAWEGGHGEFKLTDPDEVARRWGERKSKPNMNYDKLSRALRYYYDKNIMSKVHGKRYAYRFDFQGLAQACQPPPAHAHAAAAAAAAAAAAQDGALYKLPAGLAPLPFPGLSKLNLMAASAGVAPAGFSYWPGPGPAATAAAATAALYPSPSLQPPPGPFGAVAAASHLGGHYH
# Method in brief: (§1)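 Yeast served to express human transcription factors as GST fusions, which were then captured on glutathione beads and labelled with DNA barcodes. Pooled with a tag-only sample, they were incubated with 200 nmole of a 16-mer random double-stranded DNA library for 30 min at room temperature in Tris/NaCl/DTT/glycerol buffer, washed, crosslinked with 0.1% formaldehyde, ligated by proximity, amplified by PCR and sequenced. Dividing each hexamer's read frequency for a factor by its frequency for the tag-only sample gives the binding signal.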
# ETV5 = ETV5 (Homo sapiens, UniProt P41161 1-510); conditions: protein: recombinant; tags: N-terminal GST; dsDNA, one strand shown
# Method in brief: as §1
# HSF1 = HSF1 (Homo sapiens, UniProt Q00613 1-529); conditions: protein: recombinant; tags: N-terminal GST; chain copies: 3; dsDNA, one strand shown
# Method in brief: as §1
# SPIC = biological target: T2, SPIC (Homo sapiens, UniProt Q8N5J4 1-248); conditions: protein: recombinant; tags: N-terminal GST; dsDNA, one strand shown
# T2 sequence: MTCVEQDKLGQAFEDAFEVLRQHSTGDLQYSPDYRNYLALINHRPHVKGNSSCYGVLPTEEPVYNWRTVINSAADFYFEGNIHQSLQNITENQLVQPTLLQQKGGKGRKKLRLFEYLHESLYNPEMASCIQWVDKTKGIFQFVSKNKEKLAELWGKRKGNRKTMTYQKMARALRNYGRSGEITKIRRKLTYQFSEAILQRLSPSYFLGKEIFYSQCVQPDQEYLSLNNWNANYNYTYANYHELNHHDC
# Method in brief: as §1
# ELF4 = ELF4 (Homo sapiens, UniProt Q99607 1-663); conditions: protein: recombinant; tags: N-terminal GST; dsDNA, one strand shown
# Method in brief: as §1
# ELK4 = biological target: T3, ELK4 (Homo sapiens, UniProt P28324-2 1-405); conditions: protein: recombinant; tags: N-terminal GST; dsDNA, one strand shown
# T3 sequence: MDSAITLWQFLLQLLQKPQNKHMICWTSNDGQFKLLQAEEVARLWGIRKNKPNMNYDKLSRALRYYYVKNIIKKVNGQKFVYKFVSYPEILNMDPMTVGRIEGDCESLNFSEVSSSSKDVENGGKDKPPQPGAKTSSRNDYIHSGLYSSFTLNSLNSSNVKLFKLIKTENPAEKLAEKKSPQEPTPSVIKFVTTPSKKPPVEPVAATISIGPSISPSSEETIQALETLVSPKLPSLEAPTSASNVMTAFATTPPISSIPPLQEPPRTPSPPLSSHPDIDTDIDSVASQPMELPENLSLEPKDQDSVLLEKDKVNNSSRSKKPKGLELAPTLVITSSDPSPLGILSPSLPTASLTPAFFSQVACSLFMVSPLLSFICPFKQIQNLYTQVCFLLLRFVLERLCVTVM
# Method in brief: as §1
# ETV2 = biological target: T4, ETV2 (Homo sapiens, UniProt O00321 1-342); conditions: protein: recombinant; tags: N-terminal GST; dsDNA, one strand shown
# T4 sequence: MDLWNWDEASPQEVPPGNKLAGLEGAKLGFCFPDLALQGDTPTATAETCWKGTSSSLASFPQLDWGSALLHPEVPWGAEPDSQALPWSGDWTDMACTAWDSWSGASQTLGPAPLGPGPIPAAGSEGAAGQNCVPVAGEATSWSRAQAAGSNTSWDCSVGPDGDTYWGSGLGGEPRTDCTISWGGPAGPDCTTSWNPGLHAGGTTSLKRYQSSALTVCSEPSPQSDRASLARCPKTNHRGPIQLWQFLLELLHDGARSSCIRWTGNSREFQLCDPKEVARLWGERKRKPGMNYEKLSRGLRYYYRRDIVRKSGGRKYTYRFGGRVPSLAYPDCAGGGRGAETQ
# Method in brief: as §1
# ELF3 = biological target: T5, ELF3 (Homo sapiens, UniProt P78545 1-371); conditions: protein: recombinant; tags: N-terminal GST; dsDNA, one strand shown
# T5 sequence: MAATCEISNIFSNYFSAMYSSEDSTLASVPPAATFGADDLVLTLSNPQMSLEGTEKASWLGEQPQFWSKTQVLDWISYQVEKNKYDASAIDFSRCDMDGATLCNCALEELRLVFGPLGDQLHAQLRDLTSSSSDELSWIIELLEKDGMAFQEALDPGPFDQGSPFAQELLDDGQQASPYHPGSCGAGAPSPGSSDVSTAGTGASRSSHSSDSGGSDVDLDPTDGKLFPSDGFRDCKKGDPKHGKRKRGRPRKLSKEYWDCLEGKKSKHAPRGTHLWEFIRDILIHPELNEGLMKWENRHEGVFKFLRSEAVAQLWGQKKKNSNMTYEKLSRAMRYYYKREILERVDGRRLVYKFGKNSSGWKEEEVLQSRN
# Method in brief: as §1
# CRX = CRX (Homo sapiens, UniProt O43186 1-299); conditions: protein: recombinant; tags: N-terminal GST; dsDNA, one strand shown
# Method in brief: as §1
# ETV1 = ETV1 (Homo sapiens, UniProt P50549 1-477); conditions: protein: recombinant; tags: N-terminal GST; dsDNA, one strand shown
# Method in brief: as §1
# ERF = biological target: T6, ERF (Homo sapiens, UniProt P50548 1-548); conditions: protein: recombinant; tags: N-terminal GST; dsDNA, one strand shown
# T6 sequence: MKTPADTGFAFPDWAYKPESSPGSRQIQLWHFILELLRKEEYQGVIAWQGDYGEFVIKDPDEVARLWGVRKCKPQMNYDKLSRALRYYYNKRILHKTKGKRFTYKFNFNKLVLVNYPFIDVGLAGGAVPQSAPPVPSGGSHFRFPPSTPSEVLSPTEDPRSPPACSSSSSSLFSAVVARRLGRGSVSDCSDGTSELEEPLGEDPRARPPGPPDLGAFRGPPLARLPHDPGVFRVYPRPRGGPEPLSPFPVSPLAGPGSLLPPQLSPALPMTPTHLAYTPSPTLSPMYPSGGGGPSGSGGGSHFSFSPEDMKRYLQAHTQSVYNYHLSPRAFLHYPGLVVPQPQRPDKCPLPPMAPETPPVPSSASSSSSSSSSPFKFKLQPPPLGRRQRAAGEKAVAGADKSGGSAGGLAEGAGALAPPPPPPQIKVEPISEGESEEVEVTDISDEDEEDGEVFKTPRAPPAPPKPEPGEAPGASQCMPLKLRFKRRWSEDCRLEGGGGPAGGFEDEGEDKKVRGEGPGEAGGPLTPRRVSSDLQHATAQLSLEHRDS
# Method in brief: as §1
# ETV3L = biological target: T7, ETV3L (Homo sapiens, UniProt Q6ZN32 1-361); conditions: protein: recombinant; tags: N-terminal GST; dsDNA, one strand shown
# T7 sequence: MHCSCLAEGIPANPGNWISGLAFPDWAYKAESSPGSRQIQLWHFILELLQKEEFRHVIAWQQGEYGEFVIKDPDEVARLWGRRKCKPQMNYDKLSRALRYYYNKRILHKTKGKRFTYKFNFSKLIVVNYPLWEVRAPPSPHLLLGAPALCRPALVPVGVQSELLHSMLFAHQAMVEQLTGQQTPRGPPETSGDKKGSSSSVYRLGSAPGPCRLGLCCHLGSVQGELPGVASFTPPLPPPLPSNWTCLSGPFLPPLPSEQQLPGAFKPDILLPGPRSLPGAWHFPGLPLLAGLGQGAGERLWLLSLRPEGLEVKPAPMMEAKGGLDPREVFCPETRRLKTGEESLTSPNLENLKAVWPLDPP
# Method in brief: as §1
# ETS2 = biological target: T8, ETS2 (Homo sapiens, UniProt P15036 1-469); conditions: protein: recombinant; tags: N-terminal GST; dsDNA, one strand shown
# T8 sequence: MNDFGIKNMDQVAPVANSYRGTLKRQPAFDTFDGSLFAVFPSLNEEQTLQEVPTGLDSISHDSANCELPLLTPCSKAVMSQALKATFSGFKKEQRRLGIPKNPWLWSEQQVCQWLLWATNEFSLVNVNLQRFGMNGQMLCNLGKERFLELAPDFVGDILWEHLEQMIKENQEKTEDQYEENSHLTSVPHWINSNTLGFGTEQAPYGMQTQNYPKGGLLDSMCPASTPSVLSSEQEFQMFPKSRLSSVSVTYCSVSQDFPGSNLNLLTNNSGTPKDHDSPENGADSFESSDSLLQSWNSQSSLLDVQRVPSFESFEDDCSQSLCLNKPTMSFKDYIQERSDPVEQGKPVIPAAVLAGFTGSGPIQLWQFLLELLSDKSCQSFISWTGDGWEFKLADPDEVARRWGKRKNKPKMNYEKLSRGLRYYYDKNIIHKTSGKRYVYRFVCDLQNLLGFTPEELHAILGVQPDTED
# Method in brief: as §1
# SPDEF = biological target: T9, SPDEF (Homo sapiens, UniProt O95238 1-335); conditions: protein: recombinant; tags: N-terminal GST; dsDNA, one strand shown
# T9 sequence: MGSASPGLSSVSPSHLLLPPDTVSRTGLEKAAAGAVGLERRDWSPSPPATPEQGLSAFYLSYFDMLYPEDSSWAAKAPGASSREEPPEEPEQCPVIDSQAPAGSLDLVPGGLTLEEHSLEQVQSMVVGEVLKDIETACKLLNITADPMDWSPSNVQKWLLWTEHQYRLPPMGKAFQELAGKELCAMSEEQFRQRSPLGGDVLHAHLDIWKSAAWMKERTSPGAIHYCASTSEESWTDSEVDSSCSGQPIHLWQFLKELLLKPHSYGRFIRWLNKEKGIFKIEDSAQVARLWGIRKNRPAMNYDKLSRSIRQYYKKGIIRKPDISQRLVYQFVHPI
# Method in brief: as §1
# ETV7 = biological target: T10, ETV7 (Homo sapiens, UniProt Q9Y603 1-341); conditions: protein: recombinant; tags: N-terminal GST; dsDNA, one strand shown
# T10 sequence: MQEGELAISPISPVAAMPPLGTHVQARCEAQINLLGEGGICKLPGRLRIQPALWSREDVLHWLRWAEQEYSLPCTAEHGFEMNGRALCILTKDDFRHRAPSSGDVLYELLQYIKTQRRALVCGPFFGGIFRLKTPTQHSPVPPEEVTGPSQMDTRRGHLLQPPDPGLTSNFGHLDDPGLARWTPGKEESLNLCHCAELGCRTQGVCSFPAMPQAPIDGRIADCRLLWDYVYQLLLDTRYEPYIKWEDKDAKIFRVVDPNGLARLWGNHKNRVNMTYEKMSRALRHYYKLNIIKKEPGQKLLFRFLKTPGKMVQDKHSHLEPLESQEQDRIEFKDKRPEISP
# Method in brief: as §1
# ELF5 = biological target: T11, ELF5 (Homo sapiens, UniProt Q9UKW6-2 1-255); conditions: protein: recombinant; tags: N-terminal GST; dsDNA, one strand shown
# T11 sequence: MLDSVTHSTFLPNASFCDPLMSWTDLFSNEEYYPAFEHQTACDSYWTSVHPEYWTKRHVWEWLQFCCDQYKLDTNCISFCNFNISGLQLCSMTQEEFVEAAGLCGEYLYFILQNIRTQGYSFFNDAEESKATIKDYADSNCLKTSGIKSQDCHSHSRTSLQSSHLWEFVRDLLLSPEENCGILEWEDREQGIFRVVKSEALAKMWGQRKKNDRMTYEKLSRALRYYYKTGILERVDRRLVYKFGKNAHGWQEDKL
# Method in brief: as §1
# ETV3 = biological target: T12, ETV3 (Homo sapiens, UniProt P41162-2 1-143); conditions: protein: recombinant; tags: N-terminal GST; dsDNA, one strand shown
# T12 sequence: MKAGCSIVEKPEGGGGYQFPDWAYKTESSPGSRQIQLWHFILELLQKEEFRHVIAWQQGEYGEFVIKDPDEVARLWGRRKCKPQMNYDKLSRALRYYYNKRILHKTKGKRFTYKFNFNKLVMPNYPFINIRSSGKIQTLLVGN
# Method in brief: as §1
# ETV6 = ETV6 (Homo sapiens, UniProt P41212 1-452); conditions: protein: recombinant; tags: N-terminal GST; dsDNA, one strand shown
# Method in brief: as §1
# Sequence of ETV5 (P41161 whole entry): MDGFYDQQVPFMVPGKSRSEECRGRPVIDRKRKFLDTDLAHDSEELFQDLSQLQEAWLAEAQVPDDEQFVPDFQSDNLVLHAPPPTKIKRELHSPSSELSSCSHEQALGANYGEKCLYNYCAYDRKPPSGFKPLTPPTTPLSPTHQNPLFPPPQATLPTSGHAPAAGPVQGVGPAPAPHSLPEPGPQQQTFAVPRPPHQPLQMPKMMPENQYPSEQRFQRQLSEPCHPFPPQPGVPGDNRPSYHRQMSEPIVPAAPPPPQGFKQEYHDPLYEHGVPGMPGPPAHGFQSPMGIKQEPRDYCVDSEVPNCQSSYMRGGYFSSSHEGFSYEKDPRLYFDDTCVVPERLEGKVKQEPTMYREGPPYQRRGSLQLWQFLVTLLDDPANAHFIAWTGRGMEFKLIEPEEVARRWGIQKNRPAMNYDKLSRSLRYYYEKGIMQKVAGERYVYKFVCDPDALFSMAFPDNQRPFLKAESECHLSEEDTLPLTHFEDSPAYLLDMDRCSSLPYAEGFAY
# Sequence of HSF1 (Q00613 whole entry): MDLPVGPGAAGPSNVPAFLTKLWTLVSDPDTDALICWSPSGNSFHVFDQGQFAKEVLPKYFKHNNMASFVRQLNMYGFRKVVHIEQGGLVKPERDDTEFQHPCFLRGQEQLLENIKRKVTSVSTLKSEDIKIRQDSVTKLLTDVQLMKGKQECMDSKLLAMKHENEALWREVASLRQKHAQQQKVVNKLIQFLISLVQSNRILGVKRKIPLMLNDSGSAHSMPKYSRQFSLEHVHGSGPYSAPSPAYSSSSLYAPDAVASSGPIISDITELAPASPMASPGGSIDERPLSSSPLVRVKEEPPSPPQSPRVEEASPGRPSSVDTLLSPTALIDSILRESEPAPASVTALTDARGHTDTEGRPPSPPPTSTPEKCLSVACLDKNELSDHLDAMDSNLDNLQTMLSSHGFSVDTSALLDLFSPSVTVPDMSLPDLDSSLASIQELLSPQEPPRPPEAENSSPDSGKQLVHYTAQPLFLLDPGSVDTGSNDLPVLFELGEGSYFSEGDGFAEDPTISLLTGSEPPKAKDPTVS
# Sequence of CRX (O43186 whole entry): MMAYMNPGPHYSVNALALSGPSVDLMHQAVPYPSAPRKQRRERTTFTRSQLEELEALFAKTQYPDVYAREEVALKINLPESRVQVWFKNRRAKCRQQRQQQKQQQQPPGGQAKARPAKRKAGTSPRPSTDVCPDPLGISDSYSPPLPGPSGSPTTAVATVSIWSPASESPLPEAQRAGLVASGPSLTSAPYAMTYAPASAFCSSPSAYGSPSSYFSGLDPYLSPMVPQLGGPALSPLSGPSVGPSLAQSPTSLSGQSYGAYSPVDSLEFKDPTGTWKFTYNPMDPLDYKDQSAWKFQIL
# Sequence of ELF4 (Q99607 whole entry): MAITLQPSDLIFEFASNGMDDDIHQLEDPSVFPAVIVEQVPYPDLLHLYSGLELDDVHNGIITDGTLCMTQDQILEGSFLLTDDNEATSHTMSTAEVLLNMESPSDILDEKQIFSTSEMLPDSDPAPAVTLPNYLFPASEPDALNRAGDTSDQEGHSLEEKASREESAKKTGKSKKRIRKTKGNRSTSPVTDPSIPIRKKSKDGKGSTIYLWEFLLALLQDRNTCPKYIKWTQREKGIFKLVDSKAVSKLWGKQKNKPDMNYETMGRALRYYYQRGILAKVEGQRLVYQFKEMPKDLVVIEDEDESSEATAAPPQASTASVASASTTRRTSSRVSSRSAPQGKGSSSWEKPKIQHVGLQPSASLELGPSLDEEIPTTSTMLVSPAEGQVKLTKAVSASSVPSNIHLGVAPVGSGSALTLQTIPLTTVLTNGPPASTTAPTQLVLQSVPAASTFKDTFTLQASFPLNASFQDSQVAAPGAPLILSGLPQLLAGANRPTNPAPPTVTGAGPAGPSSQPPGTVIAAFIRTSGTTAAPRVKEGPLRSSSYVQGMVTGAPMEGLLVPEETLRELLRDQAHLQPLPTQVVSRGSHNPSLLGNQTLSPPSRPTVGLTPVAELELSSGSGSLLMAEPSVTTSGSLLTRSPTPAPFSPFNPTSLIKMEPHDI
# Sequence of ETV6 (P41212 whole entry): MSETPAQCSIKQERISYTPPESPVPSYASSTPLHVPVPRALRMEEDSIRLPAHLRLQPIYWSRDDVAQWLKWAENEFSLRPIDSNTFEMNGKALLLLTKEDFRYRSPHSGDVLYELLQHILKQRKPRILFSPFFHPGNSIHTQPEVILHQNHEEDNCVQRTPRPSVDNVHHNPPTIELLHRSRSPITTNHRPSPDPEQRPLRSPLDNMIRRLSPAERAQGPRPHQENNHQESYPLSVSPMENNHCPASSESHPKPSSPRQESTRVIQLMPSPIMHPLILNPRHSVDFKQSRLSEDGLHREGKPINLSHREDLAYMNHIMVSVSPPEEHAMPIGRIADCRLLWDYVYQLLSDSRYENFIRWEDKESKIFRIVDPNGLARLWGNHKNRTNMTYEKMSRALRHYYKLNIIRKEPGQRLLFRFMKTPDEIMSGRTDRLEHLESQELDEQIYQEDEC
# Sequence of ETV1 (P50549 whole entry): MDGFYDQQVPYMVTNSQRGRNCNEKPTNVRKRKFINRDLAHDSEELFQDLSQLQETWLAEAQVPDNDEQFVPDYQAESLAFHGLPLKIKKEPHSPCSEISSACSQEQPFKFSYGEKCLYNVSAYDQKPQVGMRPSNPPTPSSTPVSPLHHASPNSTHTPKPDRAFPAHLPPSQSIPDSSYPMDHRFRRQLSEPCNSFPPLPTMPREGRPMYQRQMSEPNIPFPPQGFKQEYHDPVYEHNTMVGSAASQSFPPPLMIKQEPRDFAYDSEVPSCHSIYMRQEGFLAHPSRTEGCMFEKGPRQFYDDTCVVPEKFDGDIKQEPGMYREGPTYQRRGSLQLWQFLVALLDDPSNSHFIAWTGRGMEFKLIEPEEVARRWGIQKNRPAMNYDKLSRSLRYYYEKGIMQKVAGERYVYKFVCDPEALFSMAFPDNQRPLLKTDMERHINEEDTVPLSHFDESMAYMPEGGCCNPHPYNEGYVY
sequence,measurement,setting,value
TAAAAA,binding signal,FEV,"1.29 fold enrichment (6-mer frequency, TF over GST control)"
same,binding signal,ETV5,"1.3 fold enrichment (6-mer frequency, TF over GST control)"
same,binding signal,HSF1,"1.56 fold enrichment (6-mer frequency, TF over GST control)"
same,binding signal,SPIC,"1.34 fold enrichment (6-mer frequency, TF over GST control)"
same,binding signal,ELF4,"1.45 fold enrichment (6-mer frequency, TF over GST control)"
same,binding signal,ELK4,"1.34 fold enrichment (6-mer frequency, TF over GST control)"
same,binding signal,ETV2,"1.4 fold enrichment (6-mer frequency, TF over GST control)"
same,binding signal,ELF3,"1.33 fold enrichment (6-mer frequency, TF over GST control)"
same,binding signal,CRX,"1.82 fold enrichment (6-mer frequency, TF over GST control)"
same,binding signal,ETV1,"1.26 fold enrichment (6-mer frequency, TF over GST control)"
same,binding signal,ERF,"1.37 fold enrichment (6-mer frequency, TF over GST control)"
same,binding signal,ETV3L,"1.37 fold enrichment (6-mer frequency, TF over GST control)"
same,binding signal,ETS2,"1.33 fold enrichment (6-mer frequency, TF over GST control)"
same,binding signal,SPDEF,"1.32 fold enrichment (6-mer frequency, TF over GST control)"
same,binding signal,ETV7,"1.31 fold enrichment (6-mer frequency, TF over GST control)"
same,binding signal,ELF5,"1.29 fold enrichment (6-mer frequency, TF over GST control)"
same,binding signal,ETV3,"1.25 fold enrichment (6-mer frequency, TF over GST control)"
same,binding signal,ETV6,"1.26 fold enrichment (6-mer frequency, TF over GST control)"
